Dicer inh: inhibitors of Dicer pre-microRNA processing, primary screen, biochemical, cat-ELCCA, chemiluminescence. Endoribonuclease Dicer (Homo sapiens), Q9UPY3. cat-ELCCA pre-miR-21 Dicer processing; stronger effect = higher value. z-score at 25 µM. 47,000 compounds, 6% hits; in the data active means z-score above about 3, passing the limit was not always enough;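 further: plate controls were vehicle for no effect and no enzyme for full effect; higher signal means more uncleaved substrate so more Dicer inhibition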
Numbers without * were called inactive. This is one part of a sample in which hits are shown more often than they occur.

SMILES	Dicer inh
CSc1n[nH]c(NC(=O)c2ccc(C(C)(C)C)cc2)c1-c1ccccn1	1.42
CC(=O)Oc1ccc(C2C(C(=O)OCC(C)C)=C(C)NC3=C2C(=O)CC(c2ccccc2)C3)cc1 (stereo not drawn)	7.03*
CCCC(=O)N(c1ccc2oc(=O)sc2c1)S(=O)(=O)c1ccc(F)cc1C	1.69
CCOC(=O)c1cc(C)nn1C(=O)c1ccc(C)cc1	8.15
COC(=O)c1c(-c2c(Cl)cccc2Cl)noc1NC(=O)NCc1ccccn1	0.85
CS(=O)(=O)Cc1cc(Cl)cc2c1OCOC2	73
Nc1nc(Nc2ccccc2)nc(NCc2ccccc2)c1[N+](=O)[O-]	2.43
COc1ccc(C2CC(C(F)(F)F)n3nc(C(N)=O)cc3N2)cc1OC (stereo not drawn)	-0.89
CC(=O)OCc1ccccc1Sc1ccc([N+](=O)[O-])cc1C(=O)O	-1.24
O=C(c1ccc2c(c1)CCO2)N1CCN(C(=O)c2ccc3c(c2)CCO3)CC1	-0.49
CCc1cccc(CC)c1NC(=O)C(Cl)Cl	-0.22
CC1CN(CN2C(=O)c3ccccc3C2=O)CC(C)O1 (stereo not drawn)	3.39*
CC1(C)Cc2c(C#N)c(SCCOc3ccccc3)nc(N3CCOCC3)c2CO1	-0.13
CCOC(=O)C1=C(C)Nc2nnnn2C1c1ccc(OC)cc1 (stereo not drawn)	0.47
O=C1CCCC2=C1C(c1ccccc1OCc1ccccc1F)C1=C(CCCC1=O)N2	0.2
COCc1nc(-c2ccc(-c3ccc(Cl)cc3)nc2OC)no1	-0.2
CC(C)(C)c1ccc(NC(=O)Oc2ccccc2N2CCOCC2)cc1	-0.14
Cc1ccnc(NS(=O)(=O)c2ccccc2)c1	1.53
CCN(CC)CCCNC(=O)Cn1cnc2c1c(=O)n(C)c(=O)n2C	2.07
CSC1=NC(C)(C)CCC12C=CC(=O)C=C2	3.16*
c1ccc(CSc2nnnn2-c2ccccc2)cc1	-1.29
CN1C(=O)C(O)(CC(=O)c2ccccc2O)c2ccccc21 (stereo not drawn)	-2.6
CC(C)(C)c1ccc(NC(=O)N2CCCc3ccccc32)cc1	-0.42
Cc1ccnc(NS(=O)(=O)c2ccc(Br)cc2)c1	2.62
CCOC(=O)c1c(NC(=O)CCC(=O)O)sc2c1CCCCC2	-0.71
SMILES	Dicer inh
N#CC(=C1SCCS1)S(=O)(=O)Cc1ccco1	-0.54
O=c1[nH]c(SCc2ccccc2)nc2c1CCC2	-1.01
CCSCCOC(=O)C1=C(C)NC2=C(C(=O)CCC2)C1c1ccccc1Cl (stereo not drawn)	-1.94
Cc1ccc2nc(-c3ccc(C)c(NC(=O)c4ccc([N+](=O)[O-])o4)c3)oc2c1	4.11*
C=CCN1C(=O)C2(/C(=C(/O)c3ccc(C)c(F)c3)C(=O)C(=O)N2CCOC)c2ccccc21 (stereo not drawn)	-0.51
COc1ccc(C2Nc3c(C)cccc3-c3cc(C)nn32)cc1O (stereo not drawn)	3.86*
Cc1cc(NNS(=O)(=O)c2ccc(Cl)cc2)nc2c1c(C)nn2C	4.42*
Cc1ccc2oc(=O)n(CCC#N)c2c1	-0.44
Nc1ccc(-c2nc3cc(Cl)ccc3o2)cc1	3.19*
COc1cc2c(cc1OC)C(C)N(C(=O)CC(C)(C)CC(=O)O)CC2 (stereo not drawn)	-0.35
Cc1ccc2c(c1)n(S(=O)(=O)c1ccc(F)cc1)c(=O)n2S(=O)(=O)c1ccc(F)cc1	1.02
CCCCCNc1ncnc2c1sc1nc(N3CCOCC3)c3c(c12)CC(C)(C)OC3	1.57
CCOc1ccc(C2Nn3c(C)nnc3SC2C(=O)NCC2CCCO2)cc1 (stereo not drawn)	3.44*
C/C(Nc1ccc(F)cc1)=C1/CCOC1=O	3.17*
Cc1ccc(/C(O)=C2/C(=O)C(=O)N(CC(C)O)C2c2cccc(F)c2)cc1 (stereo not drawn)	-1.07
CCCCc1c(O)nc(SCCN(C)C)n(-c2ccccc2)c1=O	0.39
CSc1sc(C#N)c(C)c1-c1ccn(C(=O)c2cc(C(F)(F)F)cc(C(F)(F)F)c2)n1	0.69
CC(C)(C)OC(=O)N1CCCN(C(=S)Nc2ccccc2N2CCOCC2)CC1	-0.86
COc1ccc(Br)cc1C1C(C#N)=C(N)Oc2cc(O)ccc21 (stereo not drawn)	0.58
Cc1cc(N2C(=O)C3C4C=CC(C4)C3C2=O)no1 (stereo not drawn)	3.66*
CCOC(=O)Cc1csc(NS(=O)(=O)c2cn(C)cn2)n1	-0.98
COC(=O)c1scc(S(=O)(=O)Cc2ccco2)c1NN=C(C#N)C#N	4.81*
Cc1nc2c(=O)n(-c3ccc(F)cc3F)nc(C)c2s1	3.2*
Cc1ccc(S(=O)(=O)Nc2ccc(-c3cn4cccc(C)c4n3)cc2)c(C)c1	6.09*
COc1ccc(C2C(C(=O)OCc3ccccc3)=C(C)Nc3nnnn32)cc1OC (stereo not drawn)	-0.86
SMILES	Dicer inh
O=[N+]([O-])c1cc(C(F)(F)F)ccc1Sc1ccc(C(F)(F)F)cn1	-0.36
O=C1CC(/C=C/c2ccccc2)(Nc2ccc(S(=O)(=O)N3CCCC3)cc2)C(=O)N1C1CCCCC1 (stereo not drawn)	-0.57
N[C@@H](Cc1c[nH]c2ccccc12)C(=O)O	-1.05
O=S(=O)(Oc1cc(Cl)cc(Cl)c1)c1cc(S(=O)(=O)c2ccccc2)cs1	2.56
COc1ccc(C2Nc3ccccc3-c3cc(C)nn32)cc1 (stereo not drawn)	1.8
Cc1c(S(=O)(=O)c2ccc(Cl)cc2)csc1C(=O)Nc1ccc2c(c1)C(=O)OC2	2.07
CCSCCOC(=O)C1=C(C)NC2=C(C(=O)CC(c3ccccc3)C2)C1c1cccc(F)c1 (stereo not drawn)	3.74*
Cc1ccc(Cc2cn3cc(-c4ccccc4)nc3s2)cc1	-0.16
CCOC(=O)/C(C#N)=C/N(/N=C/c1ccccc1)c1ccccc1	-0.03
Cc1ccc(SCc2cn3c(C)cccc3n2)cc1	1.97
Cc1cc(N2CCN(c3ccc(Cl)cc3)CC2)n2ncnc2n1	-1.29
